Among all 420,000 compounds or so, about 50,000 (12%) were called active. Roughly 26% stayed inconclusive and do not appear here. Calls come from the whole dose curve; as a rule, active = well fitted inhibition curve with a large enough effect; inconclusive = small, poorly fitted or top-dose-only effect; inactive = flat fitted curve, though single readings scatter. What follows is part of a selection rich in actives, with near analogues and random picks from the rest. Where a call stands in place of a potency, no number is given.
Potency is the fitted concentration of half-maximal effect.

A short description of the test: qHTS for Inhibitors of human tyrosyl-DNA phosphodiesterase 1 (TDP1): qHTS in cells in presence of CPT. Note: nearly all actives have a fitted effect of over 55% in size. The following applies: chicken DT40 Tdp1-/-;hTDP1 cells + 20 nM CPT, ATP luminescence, 48 h; series mostly up to 46.2 µM. Summed up: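 Cell growth measured by CellTiter-Glo luminescence after a minimum 48 h, 37 C compound exposure with 20 nM CPT in Tdp1-knockout DT40 cells stably expressing hTDP1, seeded 400/well; qHTS titration format.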
(Quantitative high-throughput screening tests each substance at several concentrations.)
In the case of `CC(CO)N1CCS(=O)(=O)CC1` (centres undefined), the Potency entry was “inactive”.
The value for `CSCCC(NC(=O)COc1ccccc1)C(=O)OCc1ccc(Cl)cc1` (centres undefined) was “inactive”.
In the case of `CCNc1ncc2nc(CCc3ccccc3)c(=O)n(-c3ccc(OC)cc3)c2n1`, the Potency result was “inactive”.
In the case of `Cc1ccc(C(=O)Nc2ccc(OCc3cc(=O)n4c(C)csc4n3)cc2)cc1`, the Potency result was “inactive”.
In the case of `O=C(N/N=C/c1c[nH]c2ccccc12)c1ccccc1O`, the Potency entry was “inactive”.
Then `CCN(C(=O)COC(=O)c1c(C)nn(-c2ccccc2)c1Cl)c1c(N)n(Cc2ccccc2)c(=O)[nH]c1=O`, with “inactive”; and `COc1ccc(CN2CCOc3c(cc(-c4ncc(C(F)(F)F)cc4Cl)cc3OCC3CCCO3)C2)c(O)c1` (centres undefined), with “inactive”.
Turning to `Cc1cccc(OCc2nnc(SCC(=O)N3CCN(C(=O)c4ccco4)CC3)n2C)c1C`, the Potency result was “inactive”.
For `Cc1cc(C)cc(NS(=O)(=O)c2ccc(-c3cc(C)no3)s2)c1`, the Potency was 2590 nM (active).
`Cc1ccc(NN=C2C(=O)OC(C)(C)OC2=O)c(C)c1`: the Potency entry is “inactive”.
`Cc1cnc(NC(=O)c2ccc(Cl)nc2)s1`: the Potency entry was “inactive”.
Regarding `O=C(O)CSc1nnc(-c2ccc3c(c2)OCO3)n1-c1ccccc1`, the Potency entry is “inactive”.
Consider `CC(OC(=O)CCc1nc(=O)c2ccccc2n1C)C(=O)NCc1ccc2c(c1)OCO2` (centres undefined), for which the Potency result was “inactive”.
Then `O=C(Nc1ccccc1)Oc1cccc2cccnc12`, with 651 nM (active).
For `Cc1ccc(S(=O)(=O)N2CCC(Oc3ccc(-n4cnnn4)cc3)CC2)cc1`, the Potency entry was “inactive”.
Turning to `CCOC(=O)C1CCN(C(=O)Nc2ccc(C)c(Cl)c2)CC1`, the Potency result is “inactive”.
Then `CCCC/C=C/c1cccc2nncn12`, with “inactive”.
Then `C/C(=N\Nc1ccccc1)c1cccs1`, with “inactive”; and `CN(CC(=O)Nc1c(Cl)cccc1Cl)C(=O)CC1OC(=O)c2ccccc21` (centres undefined), with “inactive”.
Consider `O=C(/C(=C/c1cccc(Cl)c1)c1nc2ccccc2[nH]1)c1ccccc1`, for which the Potency was 16400 nM (active).
With `CCN(CC)Cc1cc(C(C)=O)ccc1O`, the Potency result was “inactive”.
With `CS(=O)(=O)N1CCN(C(=O)Cc2ccccc2)CC1`, the Potency result is “inactive”.
Take `O=C(NC1CCCCC1)c1ccc2c(=O)n(CC3CCCO3)c(=O)[nH]c2c1` (centres undefined): the Potency entry is “inactive”.
For the molecule `C=C(C)CNC(=O)c1ccc(OC2CCN(C(=O)COC)CC2)cc1`, the Potency result is “inactive”.
On to `CCc1cccc(C)c1NS(=O)(=O)c1ccc(-c2cc(C)no2)s1`, for which the Potency was 411 nM (active).
As to `O=C(OCCN1C(=O)c2ccccc2C1=O)Oc1ccccc1`, the Potency entry is “inactive”.
Take `Cc1ccc(S(=O)(=O)N/N=C\c2cc3c(cc2[N+](=O)[O-])OCO3)cc1`: the Potency is 10300 nM (active).
Take `CCCN(C(=O)CSc1nnc(N)s1)c1c(N)n(Cc2ccccc2)c(=O)[nH]c1=O`: the Potency result was “inactive”.
`CCc1ccccc1OCCSc1nc(-c2cccs2)nc2cc(=O)[nH]n12`: the Potency result is “inactive”.

Values taken from PubChem BioAssay AID686979 (National Center for Advancing Translational Sciences (NCATS), 2013).
